Measurements as given in PubChem BioAssay (Tox21).
Inconclusive results are not listed. Activity calls are given as the source filed them. Calls come from the whole dose curve; as a rule, active = well fitted cell-killing curve with a large enough effect in the repeat runs; inconclusive = weak or mixed curves, or effect the other way; inactive = flat fitted curve, though single readings scatter.

Assay: cAMP Responsive Elements (CRE) small molecule agonists, cell-based qHTS assay: qHTS cell viability counter screen (AID 2060914);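 note: viability read after 3 h of compound exposure; nearly all actives have a fitted effect of over 50% in size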
Settings: CRE-bla HEK293T viability, CellTiter-Glo luminescence, 5 h; series mostly up to 92.4 µM; activity change, negative = cytotoxicity: at the top concentration
Description: National Center for Advancing Translational Sciences [NCATS]
Division of Preclinical Innovation [DPI]
U.S. Environmental Protection Agency [EPA]
National Institutes of Environmental Health Sciences [NIEHS]
National Toxicology Program [NTP]
U.S. Food and Drug Administration [FDA]
CREB (cyclic-AMP Responsive Element Binding Protein) is a cellular transcription factor. It binds to certain DNA sequences called cAMP Responsive Elements (CRE) and regulates the transcription of the genes. […] This cell line can be used to find agonists/antagonists of the cyclic AMP signaling pathway. The activation of the report gene under culture conditions can be detected by fluorescence intensity. This cell line has been used to screen the Tox21 10K compound library to identify agonists that induce oxidative stress. The cytotoxicity of the Tox21 compound library against the CRE-bla cell line was tested in parallel by measuring the cell viability using CellTiter-Glo assay (Promega, Madison, WI) in the same wells.
Tox21 Assay Protocol Summary:
CRE-bla Hek 293T cells were suspended in assay medium (DMEM containing 10% dialyzed FBS, 0.1 mM NEAA, 1 mM sodium pyruvate and 25 mM HEPES) and dispensed at 2,000 cells/5 uL /well into 1536-well black wall/clear bottom plates using a Multidrop Combi (ThermoFisher Scientific, Waltham, MA) dispenser. After the assay plates were incubated at 37 C/5% CO2 for 18 hrs, 23 nL of compounds dissolved in DMSO, positive controls or DMSO only was transferred to the assay plate by a pintool workstation (Kalypsys, San Diego, CA). After the plates were incubated at 37 C/5% CO2 for 3 hrs, 1 uL of LiveBLAzer B/G FRET substrate (Invitrogen, Carlsbad, CA) was added to each well using Bioraptr Flying Reagent Dispenser (FRD, Aurora Discovery, San Diego, CA). The plates were incubated at room temperature for 2 h, then fluorescence intensities were measured using an Envision plate reader (PerkinElmer, Shelton, CT) at Excitation 405nm, Emission 460nm and 530nm. The % activity was determined from the ratio of 460nm/530nm. For cell viability readout that measures cytotoxicity, 4 uL /well of CellTiter-Glo reagent was added into the assay plates using Bioraptr FRD. After 30 min incubation at room temperature, the luminescence intensity in the assay plates was measured using a ViewLux (PerkinElmer, Shelton, CT) plate reader.
% is set by controls: 0 for no effect and ±100 for the full control effect.

SMILES	activity change, negative = cytotoxicity	Potency
COc1cc2nc(N3CCN(C(=O)c4ccco4)CC3)nc(N)c2cc1OC	4.06% [at 18.9 µM] (inactive)	–
NC(=O)c1ccccc1C(N)=O	-0.496% (inactive)	–
N#CSc1ccc(N)c([N+](=O)[O-])c1	15.7% (inactive)	–
CCOc1nc(F)cc2nc(S(=O)(=O)Nc3c(Cl)cccc3C(=O)OC)nn12	4.94% (inactive)	–
C1COC(NC(C2CC2)C2CC2)=N1	1.06% [at 42.5 µM] (inactive)	–
CCc1cccc(CC)c1	-4.88% (inactive)	–
Cc1ccc(C)c(O)c1	–	inactive
C[C@H]1O[C@@H](n2cc(F)c(=O)[nH]c2=O)[C@H](O)[C@@H]1O	-0.401% [at 42.5 µM] (inactive)	–
CCC(C)COC(C)=O (stereo not given)	2.81% (inactive)	–
Cc1ccc(=O)n(-c2ccccc2)c1	1.05% [at 42.5 µM] (inactive)	–
Cc1cc(SC2=C(O)C[C@@](CCc3ccc(N)cc3)(C(C)C)OC2=O)c(C(C)(C)C)cc1CO	8.21% (inactive)	–
C=CC(C)(O)CC/C=C(\C)CCC=C(C)C (stereo not given)	7.01% (inactive)	–
CC[C@H]1OC(=O)[C@H](C)[C@@H](O[C@H]2C[C@@](C)(OC)[C@@H](O)[C@H](C)O2)[C@H](C)[C@@H](O[C@@H]2O[C@H](C)C[C@H](N(C)C)[C@H]2O)[C@](C)(O)C[C@@H](C)C(=O)[C@H](C)[C@@H](O)[C@]1(C)O	-0.662% [at 42.5 µM] (inactive)	–
CCCOC(C)=O	-15% (inactive)	–
C=CCOc1c(Br)cc(Br)cc1Br	0.13% (inactive)	–
OCC(F)(F)F	0.868% (inactive)	–
CCOCCOCCO	–	inactive
CCCCCCCCO	–	inactive
CC[C@H]1CC[C@H](NCc2cc3c(cc2OC)[C@H]2C[C@H]2C(=O)N3C)[C@H](c2ccccc2)N1	5.16% (inactive)	–
NNS(=O)(=O)c1ccc(Oc2ccc(S(=O)(=O)NN)cc2)cc1	-24.4% (inactive)	–

SMILES	activity change, negative = cytotoxicity	Potency
O=C1OC2(c3cc(Br)c(O)c(Br)c3Oc3c2cc(Br)c(O)c3Br)c2c(Cl)c(Cl)c(Cl)c(Cl)c21	–	inactive
CCCCC(CC)COC(=O)CS (stereo not given)	–	inactive
CNCC[C@@H](Oc1ccccc1C)c1ccccc1	-1.76% [at 42.5 µM] (inactive)	–
O=C(CO)[C@@H](O)[C@H](O)[C@@H](O)CO	9.26% [at 42.5 µM] (inactive)	–
NC(=O)NO	–	inactive
CC(=O)OC(C)OC(C)=O	6.25% (inactive)	–
CCCCOC(=O)[C@H](C)O	-0.583% (inactive)	–
CNC(=O)CN(CCN(CCN(CC(=O)[O-])CC(=O)NC)CC(=O)[O-])CC(=O)[O-].O.[Gd+3]	-0.484% [at 42.5 µM] (inactive)	–
CCCCC(=O)O[C@]1(C(=O)CO)[C@H](C)C[C@H]2[C@@H]3CCC4=CC(=O)C=C[C@]4(C)[C@@]3(F)[C@@H](O)C[C@@]21C	0.994% [at 42.5 µM] (inactive)	–
CN1CCN(c2c(F)cc3c(=O)c(C(=O)O)cn4c3c2OCN4C)CC1	10.7% [at 18.9 µM] (inactive)	–
Clc1nc(C(Cl)(Cl)Cl)c(Cl)c(Cl)c1Cl	-4.42% (inactive)	–
Clc1ccc(C(Cn2ccnc2)OCc2ccc(Sc3ccccc3)cc2)c(Cl)c1 (stereo not given)	-8.7% [at 42.5 µM] (inactive)	–
CCOC(=O)Nc1ccc(NCc2ccc(F)cc2)nc1N	-4.54% [at 42.5 µM] (inactive)	–
COc1cc2c(c(OC)c1OC)-c1ccc(OC)c(=O)cc1[C@@H](NC(C)=O)CC2	–	inactive
C=C1CC[C@H]2O[C@]2(C)CC[C@@H]2[C@@H]1CC2(C)C	0.749% (inactive)	–
OCCOCCOCCOCCO	–	inactive
CCOC(=O)Cn1cccc1-c1nc(-c2ccc(OC)cc2)c(-c2ccc(OC)cc2)s1	-16.3% [at 42.5 µM] (inactive)	–
CCCC[O][Al]([O]CCCC)[O]CCCC	3.14% (inactive)	–
Cc1ccc(C#N)cc1	0.172% (inactive)	–
N#CC1(O)CCCCC1	1.18% (inactive)	–
